These results are taken from PubChem BioAssay AID2284085 (EPA ToxCast).

The source made the active and inactive calls. Rule for the calls: active = hit-call score of the fitted dose curve at least 0.9, where 1 is the maximum; inactive = score below 0.9.

human Fms (CSFR) (CSF1R) Receptor Tyrosine Kinase, CSF1R (gene 1436), sequence (P07333 whole entry, looked up): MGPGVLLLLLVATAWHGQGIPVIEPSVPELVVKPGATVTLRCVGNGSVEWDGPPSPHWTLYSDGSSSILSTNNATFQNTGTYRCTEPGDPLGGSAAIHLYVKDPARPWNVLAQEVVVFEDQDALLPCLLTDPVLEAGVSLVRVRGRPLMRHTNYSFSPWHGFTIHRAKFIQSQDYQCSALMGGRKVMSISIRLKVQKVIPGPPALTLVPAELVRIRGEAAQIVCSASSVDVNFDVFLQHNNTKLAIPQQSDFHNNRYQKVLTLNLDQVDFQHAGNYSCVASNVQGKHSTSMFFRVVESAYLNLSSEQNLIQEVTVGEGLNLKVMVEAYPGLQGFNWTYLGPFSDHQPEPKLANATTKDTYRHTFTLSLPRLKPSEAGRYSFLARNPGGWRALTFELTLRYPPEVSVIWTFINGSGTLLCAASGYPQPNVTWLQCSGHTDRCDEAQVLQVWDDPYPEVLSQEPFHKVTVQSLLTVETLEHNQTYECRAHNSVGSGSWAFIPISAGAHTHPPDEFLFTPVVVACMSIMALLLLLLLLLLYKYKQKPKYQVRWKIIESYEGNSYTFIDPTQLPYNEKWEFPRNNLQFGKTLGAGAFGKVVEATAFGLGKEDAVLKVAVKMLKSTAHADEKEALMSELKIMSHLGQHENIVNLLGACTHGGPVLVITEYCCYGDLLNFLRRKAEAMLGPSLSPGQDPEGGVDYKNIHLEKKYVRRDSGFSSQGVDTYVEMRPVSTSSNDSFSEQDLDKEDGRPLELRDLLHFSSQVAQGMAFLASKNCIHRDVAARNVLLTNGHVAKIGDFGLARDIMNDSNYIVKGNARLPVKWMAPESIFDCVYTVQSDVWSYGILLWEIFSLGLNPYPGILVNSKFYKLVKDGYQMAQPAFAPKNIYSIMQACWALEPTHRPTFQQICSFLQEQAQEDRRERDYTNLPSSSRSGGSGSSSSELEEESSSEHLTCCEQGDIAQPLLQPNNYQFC

The test deals with human Fms (CSFR) (CSF1R) Receptor Tyrosine Kinase, CSF1R (gene 1436) (UniProt P07333). Nature of the test: ERF_FR_ENZ_hCSF1R: Eurofins (ERF) Enzymatic Radiometric [Km ATP] KinaseProfiler LeadHunter Assay for human Fms (CSFR) (CSF1R) Receptor Tyrosine Kinase. The protocol:
ERF_FR_ENZ_hCSF1R is a biochemical, single-readout assay that uses extracted gene-proteins in a cell-free assay. Measurements were taken 0.25 hour after chemical dosing in a 96-well plate. See Fms (CSFR) Human RTK Kinase Enzymatic LANCE Assay [Km ATP], Cerep.ERF_FR_ENZ_hCSF1R is an assay component calculated from the ERF_FR_ENZ_hCSF1R assay. It is designed to measure enzyme activity using a type of enzyme reporter as detected by fluorescence intensity with LANCE technology.Data from the assay component ERF_FR_ENZ_hCSF1R was analyzed at the assay endpoint, ERF_FR_ENZ_hCSF1R, in the positive analysis fitting direction relative to DMSO as the negative control and baseline of activity. Using a type of enzyme reporter, loss-of-signal activity can be used to understand changes in enzymatic activity as they relate to gene CSF1R. To generalize the intended target to other relatable targets, this assay endpoint is annotated to the kinase intended target family, where the subfamily is receptor tyrosine kinase.
Fms (h) is incubated with 8 mM MOPS pH 7.0, 0.2 mM EDTA, 250 uM […], 10 mM MgAcetate and [g- 33P]-ATP (specific activity and concentration as required). The reaction is initiated by the addition of the Mg/ATP mix. After incubation for 40 minutes at room temperature, the reaction is stopped by the addition of phosphoric acid to a concentration of 0.5%. […]
As for `O=C(/C=C/c1ccc(O)cc1)CC(=O)/C=C/c1ccc(O)cc1`, the compound was classed as inactive.
